Experimental findings from PubChem BioAssay AID493000 (Johns Hopkins Ion Channel Center, 2010) are described below.

SMILES strings stand for the structures. About 390 (21%) of roughly 1,900 compounds were called active. No rule for the calls is given here. The list is a sample of the results.

The assay can be described thus: carbachol calcium response in non-induced M3R cells, confirmation, counter-screen for RGS4 inhibitor project, cell-based, HEK293 M3R (AID 493000).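 Also: RGS4 induction absent so cells express M3R without RGS4.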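 As to activity (percent): higher means more calcium signal and flags a non-specific hit.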 Conditions: carbachol calcium Fluo-4, at 10 µM, submaximal (EC20) carbachol stimulus; active compounds read high, buffer wells 0%, carbachol control wells 100%. Background: Counterscreens check selectivity or assay interference.
Regarding `O=S(=O)(Nc1nccs1)c1ccc2c(c1)OCCO2`, the activity (percent) entry was “inactive”.
For the compound `CCOc1ccc(/C=N/NC(=O)CSc2ccccn2)cc1O`, the activity (percent) result was “inactive”.
In the case of `Cn1c(-c2ccco2)nc2cc3ccccc3cc21`, the activity (percent) result is “inactive”.
For `CCCCOC(=O)CNc1nnc(SCC(=O)OCC)[nH]c1=O`, the activity (percent) result is “inactive”.
`COc1ccc(C(C[N+](=O)[O-])n2nc(C)cc2C)cc1` (stereo not drawn): the activity (percent) entry was “inactive”.
Regarding `COc1ccc(/C=C/C(=O)c2ccc(OC)cc2O)cc1`, the activity (percent) result was “inactive”.
With `Cc1nc(-c2ccccc2)sc1C(=O)/C=C/c1ccccc1`, the activity (percent) entry was “inactive”.
`O=[N+]([O-])/C=C/c1ccc2c(ccn2Cc2ccccc2)c1`: the activity (percent) result was “inactive”.
As to `CCCCC1S/C(=N/N=C/c2cccs2)NC1=O` (stereo not drawn), the activity (percent) entry was “inactive”.
`Cc1cc(C)nc(S/C=C/C(=O)c2ccccc2)n1`: the activity (percent) result is “inactive”.
In the case of `Cc1ccc(-c2c3c(=O)n(C)c(=O)n(C)c3cn2-n2cnnc2)cc1`, the activity (percent) result is “inactive”.
As for `C=CCOc1ccc(/C=C2/C(=O)ON=C2C)cc1OCC`, the activity (percent) was 32.5% (active).
Regarding `CS(=O)(=O)N(CC(O)Cn1c2ccccc2c2ccccc21)c1cccc2ccccc12` (stereo not drawn), the activity (percent) entry was “inactive”.
On to `CCc1ccc(C2C(C#N)=C(N)N(N3CCOCC3)C3=C2C(=O)CC(C)(C)C3)s1` (stereo not drawn), for which the activity (percent) entry was “inactive”.
With `COC(=O)Cn1cc(/C=C/[N+](=O)[O-])c2ccccc21` the figure was 38% (active).
Take `CNc1nc(Nc2ccc(C)c(Cl)c2)nc(N)c1[N+](=O)[O-]`: the activity (percent) entry was “inactive”.
`CCc1ccc2oc(-c3ccc(N)cc3)nc2c1`: the activity (percent) was 37.5% (active).
Turning to `CC(C)c1nc(SCC(=O)Nc2cccc(C(=O)O)c2)c2c3c(sc2n1)CCCC3`, the activity (percent) was 41.5% (active).
`COc1ccccc1C1C(C#N)=C(N)Oc2c1c(-c1ccccc1)nn2-c1ccccc1` (stereo not drawn): the activity (percent) is 34.5% (active).
In the case of `COc1ccc(NCc2nnc(SCc3ccccc3)n2-c2ccc(OC)cc2)cc1`, the activity (percent) result is “inactive”.
Take `Cc1ccc(Nc2nc(N)nc(CN3CCN(Cc4ccccc4)CC3)n2)cc1Cl`: the activity (percent) entry is “inactive”.
With `O=C(NCc1ccccc1)c1ccc(S(=O)(=O)Nc2cccc(C(F)(F)F)c2)cc1` the entry was “inactive”; with `CCOc1ccc(NC(=O)C/C(C)=N/NC(=O)Cc2cccs2)cc1`, “inactive”.
